# Peg3 prom inh-1: inhibitors of Peg3 promoter; HeLa PEG-Prom luciferase reporter, luminescence, overnight; inhibition, % at 20 µM; 1.7% of 360,000 active;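 active means inhibition of at least 50% at 20 µM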
# HIF-2a block: inhibitors of HIF-2a; 0.72% of 360,000 active; inhibition, % at 18.8 µM; 786-0 RCC cells HIF-2a reporter, luciferase luminescence, overnight;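 active means inhibition of the luminescence signal of 40% or more relative to plate controls, in a single-dose primary screen at 18.75 µM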
# MITF TRPM1 inh: MITF TRPM1 promoter inhibition in SK-MEL-5 cells. SK-MEL-5 TRPM1 promoter luciferase, 24 h. inhibition, % at 12.5 µM. 0.83% of 330,000 active. AID 488899;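 active means mean inhibition across replicates of 60% or more, whatever share of single replicates reaches that level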
# CF NFkB inh: cystic fibrosis NF-kB activation inhibition; 0.86% of 360,000 active; AID 588850; KKLEB NF-kB-GFP reporter, PAF-induced, GFP fluorescence overnight; inhibition, % at 5 µM;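 active means at least 50% inhibition at 5 µM, scaled per plate between neutral and stimulator controls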;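 further: PAF is a Pseudomonas aeruginosa culture filtrate used as stimulus; plate controls were PAF-stimulated DMSO wells for no effect and unstimulated DMSO wells for full effect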
# KKLEB tox: counter-screen for CF NF-kB inhibitors: cytotoxicity. KKLEB CF airway cells viability, ATPlite luminescence, overnight; stronger effect = lower value; cells stimulated with P. aeruginosa culture filtrate. activity change (cytotoxicity), % at 5 µM. 0.36% of 360,000 active;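 active means corrected activity change at or below -50% at 5 µM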
# Shn3 3UTR inh: reduces Shn3 3'UTR luciferase signal in osteoblasts | Clone20 osteoblast Shn3 3'UTR firefly luciferase, 24 h | inhibition, % at 12.5 µM | 0.52% of 360,000 active | AID 588674;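 active means mean inhibition of at least 75% with every replicate also reaching 75%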;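 further: 0% = median of neutral control wells and 100% = pilot-screen positive control compound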
# Peg3 prom inh-2: confirmation of Peg3 promoter inhibitors | shares compounds with Peg3 prom inh-1 | HeLa PEG-Prom luciferase reporter, luminescence, overnight | inhibition, % at 20 µM | 84% of 1,300 active;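 active means at 20 µM dose, 40% or more inhibition averaged across four replicates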
# * hit, by the source's call; / = not tested or not shown. This is a sample that favours compounds with a hit; in the whole collection about 2.7% have one here.
SMILES,Peg3 prom inh-1,HIF-2a block,MITF TRPM1 inh,CF NFkB inh,KKLEB tox,Shn3 3UTR inh,Peg3 prom inh-2
COc1cccc(-c2cnc3c(NC=O)cc(-c4cccc(C(=O)N(C)C)c4)cn23)c1,55*,0,/,-37,-8,-26,54*
CC(C(=O)N1CCN(Cc2ccccc2)CC1)c1ccc([N+](=O)[O-])cc1 (stereo unspecified),2,8,-3,7,-9,-9,/
Cc1ccc2[nH]c(=O)c(C3C(C#N)=C(N)Oc4c3ccc3cccnc43)cc2c1 (stereo unspecified),50*,10,17,-23,8,51,48*
Cc1ccc(S(=O)(=O)NC(=NCC(=O)O)c2ccc(F)cc2)cc1,1,9,1,14,-7,-7,/
COC(=O)[C@]1(Sc2ccc(OC)cc2)CC(=O)N[C@@H]1c1ccccc1,/,0,/,/,/,/,/
CCc1nc2ccc(C(=O)NCc3ccccc3OC)cn2c1N(CC)Cc1cccc(Br)c1,48,-2,/,23,-26,6,/
CCNC(=O)C1(C)CCCN(C(=O)c2cc(-c3cccs3)oc2C)C1 (stereo unspecified),1,-8,/,24,-11,-35,/
O=S1(=O)N[C@@H](Cc2ccccc2)COc2cc(N3CCN(Cc4ccccc4F)CC3)ccc21,/,-3,/,/,/,/,/
O=C(N/C(=C/c1cccc(Br)c1)C(=O)N1CCCCC1)c1ccco1,18,15,/,4,-12,-23,/
Cc1sc2nc(C(C)C)nc(SCC(=O)NCc3ccco3)c2c1C,59*,21,11,-6,-10,11,32
CC(=O)Nc1cc(-c2cccc(F)c2)cn2c(-c3ccc(F)cc3)cnc12,24,3,/,-15,-8,12,/
CN(C)CCCNc1ncnc2oc(-c3ccccc3)c(-c3ccccc3)c12,97*,-6,1,8,-13,22,97*
CCN(CC)CCNc1cccc2sc3ccccc3c(=O)c12,101*,5,/,-13,-9,-18,68*
Cc1cc(NC(=O)c2ccc3c(c2)OCCO3)ccc1NC(=O)c1ccco1,-197,-175,-54,16,-5,-56,/
CC(=O)NC(c1ccccc1)c1cc(Cl)c2cccnc2c1O (stereo unspecified),51*,16,23,-4,13,69,65*
CCN(c1ccccc1)S(=O)(=O)c1ccc(C(=O)N(CCCN(C)C)c2nc3cc4c(cc3s2)OCO4)cc1,52*,-3,-3,24,-4,6,81*
COc1cc(CNC2CCCC2)cc(Cl)c1OCc1ccc(F)cc1,5,17,-2,3,-6,-10,/
COc1cccc(C(O)c2nc(-c3ccc(Cl)cc3)cs2)c1 (stereo unspecified),-28,-40,/,-31,-6,-6,/
Cc1ccc(C)c(S(=O)(=O)N2CCN(c3nc(-c4cccnc4)nc4ccccc34)CC2)c1,64*,-9,7,13,2,12,47*
CCC1(c2ccccc2)NC(=O)N(CC(=O)Nc2cc(S(=O)(=O)N3CCCCCC3)ccc2OC)C1=O (stereo unspecified),54*,24,6,1,-1,15,70*
O=C(Nc1ccc(Br)c(C(F)(F)F)c1)c1ccccc1,-183,-212,-20,-7,12,14,/
CCCC[C@@H]1CNCCN1CCc1cc(C(F)(F)F)cc(C(F)(F)F)c1,7,-1,30,1,-11,1,/
COc1ccc(-c2cc(C(=O)N3CCN(c4ncccn4)CC3)c3ccccc3n2)c(OC)c1,53*,9,-2,-17,-26,12,45*
O=C1C(c2ccnc3ccccc23)=C(O)c2ccccc21,88*,-10,51,-142,3,72,0
Cc1cc(-n2c(SCC(=O)Nc3ccc(F)c(F)c3)nc3n[nH]c(C)c3c2=N)ccc1Cl,84*,7,46,7,-7,52,59*
CCOC(=O)[C@]12CCC=C1N(Cc1cccc3ccccc13)C(=O)[C@H](CC(=O)N1CCN(C(=O)c3ccco3)CC1)C2,/,-21,/,/,/,/,/
CCC(=O)NC(c1cccs1)c1cc(Cl)c2cccnc2c1O (stereo unspecified),56*,21,52,-1,7,73,58*

# Source: PubChem BioAssay (several laboratories)
